High-throughput results: PubChem BioAssay, several laboratories
Shown are actives, neighbours in structure and some others; about 2.1% of the full set was active somewhere.
EP2 mod = EP2 receptor (human) modulation; EP2-expressing cells, cAMP HTRF FRET, PGE2 co-stimulation; actives 0.83% (n = 260,000); induction, % at 25 µM; P43116;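 active means compounds whose cAMP rise, as percent of the full-agonist control response, exceeds 60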;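 further: rat C6 glioma line stably carrying human EP2 under a CMV promoter; the protocol text gives 20 µM as final concentration; 100% = response of wells given 1 µM PGE2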
CHT PAM = allosterically activates the human high affinity choline transporter | CHT-expressing cells, membrane potential dye, choline EC20; active compounds read high; LV-AA mutant CHT in HEK293 cells | B-score at 10 µM | actives 0.49% (n = 310,000) | AID 488977;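 active means initial fluorescence not abnormally high and integrated response B-score, plate-corrected, over 3 SD above library mean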
Target sequence (Q9GZV3 whole entry, looked up): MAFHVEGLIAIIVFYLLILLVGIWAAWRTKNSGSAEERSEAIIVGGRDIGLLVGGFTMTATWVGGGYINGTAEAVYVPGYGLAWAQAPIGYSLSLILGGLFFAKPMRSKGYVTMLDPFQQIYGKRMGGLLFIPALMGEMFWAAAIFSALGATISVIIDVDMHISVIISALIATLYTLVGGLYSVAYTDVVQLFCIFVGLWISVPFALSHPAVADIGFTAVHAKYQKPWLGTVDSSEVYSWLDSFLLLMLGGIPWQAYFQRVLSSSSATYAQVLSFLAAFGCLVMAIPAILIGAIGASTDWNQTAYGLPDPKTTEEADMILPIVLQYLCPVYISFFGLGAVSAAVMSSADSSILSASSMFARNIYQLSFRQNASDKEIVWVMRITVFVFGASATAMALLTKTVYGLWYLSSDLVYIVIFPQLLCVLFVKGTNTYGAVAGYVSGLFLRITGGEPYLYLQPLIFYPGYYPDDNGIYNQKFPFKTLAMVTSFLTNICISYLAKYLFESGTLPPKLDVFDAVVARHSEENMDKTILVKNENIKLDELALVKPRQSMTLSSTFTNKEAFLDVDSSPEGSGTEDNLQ
CHT block = inhibitors of human choline transporter CHT; CHT-expressing cells, membrane potential dye, choline response; active compounds read low; actives 0.86% (n = 310,000); Q9GZV3; B-score at 10 µM;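 active means B-score over 3 SD under the library average, and starting fluorescence ratio not unusually high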;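 further: choline stimulus applied at its EC90 after an EC20 pre-addition; B-score computed on integrated fluorescence ratio after choline addition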
PGE2 EP2 inh = inhibitors of human EP2 prostaglandin E2 receptor. AID 1422. C6 glioma cells expressing human EP2, cAMP TR-FRET; cells stimulated with saturating PGE2. actives 0.52% (n = 260,000). inhibition, % at 25 µM. P43116;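 active means percent inhibition above 40 after rounding to a whole number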;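 further: rat C6 glioma host cells with rolipram phosphodiesterase inhibitor present; the protocol text gives 20 µM as final concentration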
CHT inh conf = human CHT inhibition, confirmatory screen. CHT-expressing cells, choline membrane potential dye; LV-to-AA substituted CHT, HEK293 cells. AID 493221. actives 70% (n = 2,400). shares compounds with CHT block. CHT activity remaining % of control (active compounds read low), % at 10 µM;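 active means choline transporter activity left, mean of duplicates at 10 µM, below buffer-only control mean minus 3 SD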;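 further: depolarization triggered by choline at its EC90 following an EC20 pre-addition; 0% = hemicholinium-3 full block and 100% = buffer-only control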
HEK293 MPD ctr = counter-screen for CHT inhibitors: effect in parental HEK293 cells; membrane potential ratio readout (active if shifted either direction beyond buffer ±3SD; no single direction) at 10 µM; shares compounds with CHT block; membrane potential dye, choline response; active = decrease or increase beyond buffer ±3SD; actives 4% (n = 2,400);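 further: parental cells lack the transporter so any hit is non-specific; ratio is peak minus trough fluorescence over baseline after EC90 choline challenge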
Starred values were filed as active, the others as inactive; i = inactive; . = no result given.

SMILES | EP2 mod | CHT PAM | CHT block | PGE2 EP2 inh | CHT inh conf | HEK293 MPD ctr
CCC(=O)N1N=C(c2cccs2)CC1c1ccc(OC)cc1 (configuration not stated) | . | i | i | . | . | .
S=c1nc(-c2ccco2)[nH][nH]1 | 24 | i | -5.4* | 21 | 48%* | i
Cc1cc(C)n2nc(SCc3nnc(SCc4ccccc4)s3)nc2n1 | -6 | i | -6.1* | -7 | i | i
COc1ccc(C(CCN2CCCC(C)C2)c2c(OC)cc(OC)c3c(-c4ccccc4)cc(=O)oc23)cc1 (configuration not stated) | -36 | i | -5.7* | 11 | 50%* | i
COc1ccc(NC(=O)c2cc3cccc(OC)c3oc2=Nc2ccc(C(=O)O)cc2)cc1OC | 0 | . | . | 4 | . | .
O=C(COC(=O)CCCSc1nc2ccccc2[nH]1)NC(=O)NC1CCCC1 | 13 | i | -7.3* | 2 | 62%* | i
CCc1ccc(Nc2n[n+](-c3ccccc3)c(-c3cccc(C)c3)s2)cc1 | . | i | -15* | . | 49%* | 2.6*
COc1ccc(C(C)NC(=S)NC2CCCC2)cc1OC (configuration not stated) | 11 | i | i | 8 | . | .
CCCCN1C(=O)NC(c2cccc([N+](=O)[O-])c2)C(C(=O)OCC)=C1C (configuration not stated) | . | i | i | 18 | . | .
Cc1noc(C)c1CSc1nc2sc(C)c(C)c2c(=O)n1-c1ccccc1 | 29 | i | i | 21 | . | .
CNc1oc(Cc2cccc3ccccc23)nc1C#N | -12 | i | -6.9* | 3 | 56%* | i
CCOC(=O)C1CCN(C(=O)CN(c2ccc(Cl)c(C(F)(F)F)c2)S(C)(=O)=O)CC1 | -12 | i | -6.4* | 13 | i | i
NC(N)=N/N=C\c1c(Cl)cccc1Cl | -8 | . | . | 12 | . | .
O=C(NCc1ccccc1)N1C2CCC1CC(O)(c1cccnc1)C2 (configuration not stated) | -23 | . | . | 15 | . | .
O=C(NCCc1ccccc1)c1cc2sccc2n1Cc1ccccc1 | -38 | i | i | 15 | . | .
COc1ccc(-c2nc3cc(N)ccc3n2C)cc1 | -65 | . | . | 14 | . | .
Cc1noc(C)c1C(=O)Nc1sc(C)c(-c2ccccc2)c1C#N | -10 | i | -5.2* | 10 | 71%* | i
COc1cccc(CNC(=S)NC2CCCC2)c1 | 0 | i | i | 3 | . | .
O=S(=O)(Nc1nc2ccccc2nc1NCC1CCCO1)c1ccccc1 (configuration not stated) | 3 | i | i | 6 | . | .
O=C(O)c1cnn(-c2nc(-c3cccc([N+](=O)[O-])c3)cs2)c1C(F)(F)F | . | i | -6* | . | 66%* | i
